Screening data as filed in PubChem.
SRC3 TRFRET art – TR-FRET artefact, counter-screen to PPARgamma/SRC-3 agonist assay | PPARgamma/SRC-3 format; stronger effect = higher value | TR-FRET ratio at 8 µM | 0.39% of 99,000 active; in the data active = TR-FRET ratio above about 2000
SRC1 TRFRET art – TR-FRET artefact, counter-screen to PPARgamma/SRC-1 agonist assay; TR-FRET detection artefact counter-screen, emission ratio; stronger effect = higher value; TR-FRET ratio at 8 µM; 0.34% of 99,000 active; AID 1051; in the data active = TR-FRET ratio above about 2300
PPARg SRC3 recr – agonists of human PPARgamma SRC-3 coactivator recruitment | P37231 | biochemical PPARgamma/SRC-3 coactivator recruitment assay | activation, % at 8 µM | 0.26% of 200,000 active; in the data active = activation above about 23%;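 note: 0% = DMSO and 100% = reference agonist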
Target sequence (P37231 whole entry, looked up): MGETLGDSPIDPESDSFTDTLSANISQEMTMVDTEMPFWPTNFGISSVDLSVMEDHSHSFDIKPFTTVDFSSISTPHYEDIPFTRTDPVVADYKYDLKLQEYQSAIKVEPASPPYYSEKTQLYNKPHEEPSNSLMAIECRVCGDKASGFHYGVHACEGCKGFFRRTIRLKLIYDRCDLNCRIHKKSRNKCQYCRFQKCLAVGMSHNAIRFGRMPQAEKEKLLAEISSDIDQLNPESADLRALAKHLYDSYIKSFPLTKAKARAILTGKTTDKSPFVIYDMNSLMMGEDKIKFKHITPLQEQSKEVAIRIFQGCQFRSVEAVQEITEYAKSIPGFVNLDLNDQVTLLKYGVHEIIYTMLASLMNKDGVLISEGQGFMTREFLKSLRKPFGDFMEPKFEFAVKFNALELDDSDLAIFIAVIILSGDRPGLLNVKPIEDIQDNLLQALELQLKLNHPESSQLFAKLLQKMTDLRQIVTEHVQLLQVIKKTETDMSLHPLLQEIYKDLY
SRC2 TRFRET art – flags TR-FRET format artefacts in PPARgamma SRC-2 recruitment agonist screen | 0.4% of 200,000 active | TR-FRET ratio at 8 µM | TR-FRET artefact counter-screen; stronger effect = higher value; in the data active = TR-FRET ratio above about 2000
PPARg SRC1 recr – agonists of human PPARgamma SRC-1 coactivator recruitment | 0.41% of 200,000 active | activation, % at 8 µM | PPARgamma-SRC-1 coactivator recruitment biochemical assay; in the data active = activation above about 19%;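 note: 0% = DMSO and 100% = reference agonist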
PPARg SRC2 recr – promotes SRC-2 coactivator recruitment by human PPARgamma; P37231; PPARgamma LBD-SRC-2 recruitment, biochemical; activation, % at 8 µM; 0.34% of 200,000 active; AID 1032;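 note: 0% = vehicle and 100% = reference agonist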
PPARg SRC2 ag – confirmation of agonists of SRC-2 recruitment by human PPARgamma; shares compounds with PPARg SRC3 recr; biochemical SRC-2 recruitment by PPARgamma; activation, % at 8 µM; 52% of 790 active;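 note: 0% = vehicle alone and 100% = reference agonist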
PPARg SRC1 conf – human PPARgamma SRC-1 recruitment agonism, confirmation; shares compounds with PPARg SRC3 recr; PPARgamma–SRC-1 coactivator recruitment biochemical assay; activation, % at 8 µM; 43% of 790 active; AID 1300; in the data active = activation above about 20%;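 note: 0% = vehicle wells and 100% = reference agonist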
PPARg SRC3 conf – human PPARgamma SRC-3 recruitment agonism, confirmation; 29% of 790 active; shares compounds with PPARg SRC3 recr; AID 1301; biochemical PPARgamma-SRC-3 coactivator recruitment, agonist mode; activation, % at 8 µM; in the data active = activation above about 24%;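 note: 0% = vehicle wells and 100% = reference agonist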
Active calls of the source: *; nt = no result shown. Sampled rows, rich in hits. Any-hit rate of the full collection: about 0.9%. Cut-off read from the data, not from the text of the source, unless noted: active = activation above about 22%; inactive = the rest.

SMILES	SRC3 TRFRET art	SRC1 TRFRET art	PPARg SRC3 recr	SRC2 TRFRET art	PPARg SRC1 recr	PPARg SRC2 recr	PPARg SRC2 ag	PPARg SRC1 conf	PPARg SRC3 conf
CCn1c(=O)cc(SCC(=O)N2CCN(c3ccccn3)CC2)c2ccccc21	2355*	3018*	21	2505*	39*	35*	50*	34*	34*
N#CC1=C2SCN(Cc3ccccc3)CN2C(=O)CC1c1cccs1 (stereo not drawn)	nt	nt	26*	2063*	13	23*	23*	15	15
CCn1c(=O)cc(SCC(=O)Nc2cccc(C)n2)c2ccccc21	3307*	3815*	38*	3523*	58*	37*	48*	32*	34*
Cn1cccc1/C=C1\CCc2ccccc2C1=O	1477	2018	6	1632	15	7	nt	nt	nt
O=C(COC(=O)c1cc(-c2ccc(Cl)s2)nc2ccccc12)NCc1ccco1	nt	nt	18	1744	13	19	nt	nt	nt
O=C(CCn1cnc2ccccc2c1=O)Nc1nc(-c2ccc(Br)cc2)cs1	1376	1532	-1	1374	-8	-9	nt	nt	nt
S=c1[nH]nc(-c2ccccn2)n1/N=C/c1ccc(-c2ccccc2Cl)o1	1683	1956	6	1636	4	12	nt	nt	nt
CCOC(=O)/C(C#N)=C\N(C)C	nt	nt	7	1498	-4	8	nt	nt	nt
CCOC(=O)c1ccc2c(c1)[nH]c(=S)n2CC	2330*	2451*	20	1960	23*	28*	50*	37*	30*
CCOC(=O)Nc1ccccc1C(=O)Nc1cc(C)cc(C)c1	1456	1754	6	1463	-1	4	nt	nt	nt
CCCCOCP(=O)(CCCC)COCCCC	nt	nt	1	1550	-1	2	nt	nt	nt
CC(=O)c1ccccc1NS(=O)(=O)c1ccccc1Cl	1750	1676	1	1628	1	-1	nt	nt	nt
c1ccc(-c2nnsc2-c2ncc[nH]2)cc1	1443	1803	1	1496	-5	2	nt	nt	nt
O=C1NC(=S)S/C1=C\c1ccc(SCc2ccco2)o1	1738	1829	14	1647	21*	33*	2	6	2
COc1ccccc1-c1nnc(SC2CCc3ccccc3NC2=O)s1 (stereo not drawn)	nt	nt	42*	2323*	31*	69*	49*	39*	33*
O=C(c1ccc(Cl)cc1)n1c(NCc2ccccc2)n[nH]c1=S	1276	1530	0	1426	-8	-1	nt	nt	nt
CC(=O)CSc1ncnc2c1oc1ccccc12	nt	nt	219*	5487*	135*	114*	65*	43*	44*
CSc1cc(-c2ccc(Cl)cc2)[nH]c(=O)c1C#N	1471	1498	-2	1403	3	-5	nt	nt	nt
CC(C)(C)NS(=O)(=O)c1cc(C(=O)Nc2sccc2C#N)ccc1Cl	1733	1955	1	1616	5	0	nt	nt	nt
COc1ccc(/C(O)=C2\C(=O)C(=O)N(c3cc(C)on3)C2c2ccc(OC)c(OC)c2)cc1OC (stereo not drawn)	nt	nt	-4	1427	8	6	nt	nt	nt
Cc1ccc(Sc2c(O)c3ccccc3n(C)c2=O)cc1	2226*	2302	16	2048*	24*	26*	22*	13	14
CCc1ccc(C(=O)N/N=C/c2cccc3ccccc23)nc1	1483	1642	3	1542	4	-7	nt	nt	nt
O=C1CN(C(=O)CCCc2c[nH]c3ccccc23)c2ccccc2N1	nt	nt	7	1629	-1	6	nt	nt	nt
Cc1cc(N2C3CCC2CC(O)(c2ccc(F)cc2)C3)nc(-c2ccccc2)n1 (stereo not drawn)	nt	nt	-9	1437	4	-8	nt	nt	nt
COC(=O)c1cc2c(C)c(C)c3ccccn3c-2c1C(=O)OC	nt	nt	35*	2102*	18	32*	7	7	4
SMILES	SRC3 TRFRET art	SRC1 TRFRET art	PPARg SRC3 recr	SRC2 TRFRET art	PPARg SRC1 recr	PPARg SRC2 recr	PPARg SRC2 ag	PPARg SRC1 conf	PPARg SRC3 conf
COC(=O)c1ccc(N2CCN(C(C)=O)CC2)c(NC(=O)c2cccnc2)c1	1606	1753	0	1508	8	7	nt	nt	nt
O=C(/C=C/c1ccco1)Nc1ccc2nc3n(c(=O)c2c1)CCCC3	1777	1968	4	1696	8	6	nt	nt	nt
CC(C)OC(=O)C(C)Nc1n[nH]c(=S)[nH]c1=O (stereo not drawn)	3327*	3785*	45*	3006*	71*	66*	98*	74*	64*
COc1ccc(C2CC(c3ccc(Br)cc3)=NN2C(=S)Nc2ccccc2)cc1 (stereo not drawn)	2737*	2916*	22	2406*	28*	26*	44*	39*	26*
Cc1nn(-c2ccccn2)c2c1-c1nc(N)ncc1CC2	nt	nt	10	1459	1	0	nt	nt	nt
COC(=O)c1c(C)[nH]c(C(=O)C(C)Sc2nnc(-c3cc(OC)c(OC)c(OC)c3)o2)c1C (stereo not drawn)	nt	nt	13	1724	27*	4	24*	25*	17
CCCCOC(=O)C(C)Nc1n[nH]c(=O)[nH]c1=O (stereo not drawn)	nt	nt	3	1335	0	3	nt	nt	nt
COC(=O)c1cc2ccccn2c2c(C(=O)OC)c(C(=O)OC)cc1-2	nt	nt	3	1669	9	6	nt	nt	nt
CCn1c(=O)cc(SCC(=O)Nc2cccc(SC)c2)c2ccccc21	nt	nt	47*	2529*	35*	42*	44*	28*	28*
CC(=O)N1N=C(c2ccc(Br)cc2)CC1c1cn(C)c2ccccc12 (stereo not drawn)	2275*	2488*	20	2079*	24*	28*	36*	34*	24
CN(Cc1ccccc1)S(=O)(=O)c1ccc(Cl)nc1	nt	nt	12	1574	6	3	nt	nt	nt
Cc1nnc(SC(C)C(=O)Nc2c(C)n(C)n(-c3ccccc3)c2=O)n1N (stereo not drawn)	1548	1807	-2	1650	0	-3	nt	nt	nt
Cn1cccc1/C=C1\Cc2ccccc2C1=O	1490	2340*	14	1747	19	24*	0	-2	0
CC1N(C)c2cccc3cccc(c23)N1C	nt	nt	11	1457	13	25*	24*	17	13
CCOC(=O)c1sc2nc(C(C)C)c3c(c2c1N)CCC3	1558	1548	1	1511	2	-2	nt	nt	nt
Cc1ccc(C)c(N2CCN(C(=O)c3ccc(Cn4c(=S)[nH]c5ccc(N6CCOCC6)cc5c4=O)cc3)CC2)c1	3971*	4039*	28*	3479*	26*	17	7	3	6
